TDP1 cell noCPT: qHTS for Inhibitors of human tyrosyl-DNA phosphodiesterase 1 (TDP1): qHTS in cells in absence of CPT; DT40 Tdp1-/- hTDP1 cells, no CPT, ATP luminescence, 48 h; Potency, µM (top dose mostly 46.2 µM), for inactives: top-dose activity change, negative = growth inhibition, most hits filed as inhibitors; 420,000 tested, 15% active; AID 686978, 2013; further: potency means the concentration at half of the fitted maximal effect; on the % scale 0 is the no-effect control and ±100 the full control effect; nearly all actives have a fitted effect of over 55% in size
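Compound effects on proliferation are scored in DT40 Tdp1-/-;hTDP1 cells in the absence of CPT. ATP levels (CellTiter-Glo luminescence) are recorded after a ≥48 hr, 37 °C incubation.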
DT40 TDP1 CPT: qHTS for Inhibitors of human tyrosyl-DNA phosphodiesterase 1 (TDP1): qHTS in cells in presence of CPT; Potency, µM (series often up to 46.2 µM), without a hit: top-dose activity change, negative = growth inhibition, most hits filed as inhibitors; 420,000 tested, 12% active; chicken DT40 Tdp1-/-;hTDP1 cells + 20 nM CPT, ATP luminescence, 48 h; further: potency means the concentration at half of the fitted maximal effect; on the % scale 0 is the no-effect control and ±100 the full control effect; nearly all actives have a fitted effect of over 55% in size
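Cell growth measured by CellTiter-Glo luminescence after a minimum 48 h, 37 C compound exposure with 20 nM CPT in Tdp1-knockout DT40 cells stably expressing hTDP1, seeded 400/well; qHTS titration format.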
BCR signal inh: qHTS Assay to Find Inhibitors of Chronic Active B-Cell Receptor Signaling | ABC-DLBCL IkBa-CBG/CBR reporter, luminescence ratio, 4 h | Potency, µM (titrated, usually from 46.1 µM), for the others: at the top dose activity change, negative = inhibition, most hits filed as inhibitors | 340,000 tested, 0.05% active; active means well fitted inhibition curve with a large enough effect in the signal ratio, with a control signal flat, not every such curve was filed as active; inconclusive means small, poorly fitted or top-dose-only effect, or effect the other way, or a change in a side signal; the % refers to the signal ratio;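 further: potency means the concentration at half of the fitted maximal effect; plate controls were basal doxycycline-induced cells for no effect and cells given 10 µM MG132 for full effect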
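Concentration-response series (up to 46 uM) were applied to TMD8 dual-reporter cells for 4 h at 37C with doxycycline. Green/red ratio, after filter-overlap correction, defined %Activity; red signal alone was normalised to basal cells and zero luminescence.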
MCF10A rereplic: A quantitative high throughput screen for small molecules that induce DNA re-replication in MCF 10a normal breast cells; MCF 10A DNA re-replication, Hoechst nuclear intensity, 48 h; Potency, µM (titrated, usually from 46.1 µM), inactives show at the top dose activity, positive = re-replication, most hits filed as activators; 350,000 tested, 2.9% active; AID 624296, 2012; further: potency means the concentration at half of the fitted maximal effect; % of control where 0% means no effect; nearly all actives have a fitted effect of over 50% in size
IL-1B inflam inh: qHTS for Inhibitors of Inflammasome Signaling: IL-1-beta AlphaLISA Primary Screen; activity change, % at 57.5 µM; AID 743279, 2014; 360,000 tested, 4.7% active; THP-1 LPS/ATP IL-1B secretion, AlphaLISA, 16 h; hits give low values; in the data active means activity change below about -50%; inconclusive means mostly about -30% to -49%; further: on the % scale 0 is the no-effect control and ±100 the full control effect
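Secreted IL-1B measured by AlphaLISA bead assay after 16 h compound exposure of THP-1 cells; compounds (final up to 57.5 uM) added 1 h before LPS (250 ng/mL) and ATP (1.25 mM) stimulation; lower signal means less secretion.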
SW480 rerep: A quantitative high throughput screen for small molecules that induce DNA re-replication in SW480 colon adenocarcinoma cells; SW480 DNA re-replication, Hoechst DNA content imaging, 48 h; Potency, µM (highest dose often 46.1 µM), without a hit: top-dose re-replication activation, usual class: activators; 340,000 tested, 1.8% active; further: potency means the concentration at half of the fitted maximal effect; % of control where 0% means no effect; nearly all actives have a fitted effect of over 55% in size
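Compounds, transferred as 23 nL by pin tool, were incubated with cells for 48 hr; DNA content per nucleus was then quantified by Hoechst staining and fluorescence plate imaging.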
* = called active by the depositor; ? = inconclusive; / = not tested or not shown; [ ] = dose if it differs, or a comment. Compounds with a hit are over-represented: about 19% of the library has one in this group of screens. Unless noted, the call rests on the fitted dose curve; in most records, active means well fitted curve in the direction sought with a large enough effect; inconclusive means small, poorly fitted or top-dose-only effect, or another doubt; inactive means no such curve, though single readings can be large; an effect the other way counts as inactive or inconclusive.

SMILES	TDP1 cell noCPT	DT40 TDP1 CPT	BCR signal inh	MCF10A rereplic	IL-1B inflam inh	SW480 rerep
Cc1cnc(-n2ncc(C(=O)NCCN3CCOCC3)c2C(C)C)nc1-c1ccc(F)cc1	-20%	0%	/	/	/	/
CCN(CC)CCN(C(=O)c1ccc2c(c1)OCCO2)c1nc2cc(C)cc(C)c2s1	?	15µM*	0%	12%	-57*	12%
CCOC(=O)Nc1ccc(Oc2ccccc2)cc1	?	?	2%	8%	0	0%
CC(Oc1ccc(-c2ccccc2)cc1)C(=O)N/N=C/c1cccnc1 (configuration not stated)	-17%	-9%	-17%	9%	15	-9%
CN(C)c1ccc(-c2csc(C(C)(O)c3ccccc3)n2)cc1 (configuration not stated)	16µM*	15µM*	/	/	18	/
Cc1cccnc1NC(=O)c1ccc(NS(=O)(=O)c2ccc3[nH]c(=O)[nH]c3c2)cc1	-1%	21%	5%	-1%	-9	-1%
CC(C)CC(=O)NC(c1cccs1)c1ccc2cccnc2c1O (configuration not stated)	0.58µM*	2.9µM*	-4%	?	116	0.82µM*
Cc1nc(C(F)(F)F)ccc1C(=O)N1CCC1(C)C(=O)NS(C)(=O)=O (configuration not stated)	-2%	0%	/	/	-2	/
O=C(O)C1CCCCC1C(=O)NCCc1ccc(Cl)cc1 (configuration not stated)	-19%	-13%	4%	-16%	-63*	-3%
Cc1ccc(Cl)cc1NC(=O)COCc1cc(-c2ccco2)on1	?	-21%	/	/	/	/
O=C(CN1C(=O)c2ccccc2C1=O)Nc1cccc(Cl)c1	-8%	-17%	0%	-17%	15	-1%
Cc1cc(/C=C(/C#N)c2cccc(F)c2)c(C)n1-c1cccnc1	?	?	?	?	-89*	?
COc1cc(NC(=O)Cn2ccc3ccccc3c2=O)cc(OC)c1OC	-8%	-21%	/	/	/	/
COC(=O)c1ccc(Nc2nc(-c3ccc(C)cc3)nc3ccccc23)cc1	7.3µM*	13µM*	/	/	/	/
CCOC(=O)CN1C(=O)N[C@@H](CCc2ccccc2)[C@H](C(=O)OC)[C@H]1C	-20%	-11%	/	-1%	-6	?
CC(C)n1c(CN(C)Cc2ccccc2)nc2c1c(=O)n(C)c(=O)n2C	0.41µM*	0.73µM*	-5%	?	3	-5%
O=S(=O)(N/N=C/c1ccccc1F)c1ccccc1	23µM*	18µM*	-8%	5%	1	-8%
CCOC(=O)N1CCN(C(=O)c2ccc3oc(CCCc4ccccc4)nc3c2)CC1	?	?	-9%	0%	-22	-7%
CCc1ccc(-n2c(SCC(=O)Nc3ccc(C(=O)O)cc3)nnc2-c2ccncc2)cc1	21%	3%	0%	0%	7	-4%
Fc1ccc(C2CC(c3ccccc3)n3ncnc3N2)cc1 (configuration not stated)	-2%	0%	-14%	4%	9	-12%
CC(C)c1cc2c(c(O)c1O)[C@@]13CCCC(C)(C)C1CC2OC3=O (some centres not stated)	8.2µM*	5.2µM*	-2%	?	-12	?
O=C(COc1ccccc1)N1CCN=C1SCc1ccc(F)cc1	-22%	-17%	?	-3%	-97*	?
C(=C/c1nccc2c1[nH]c1ccccc12)/c1ccc2c(c1)OCO2	11µM*	5.6µM*	?	?	-2	21µM*
N#Cc1c2ccc(OCC(=O)NCc3ccco3)cc2n2ccccc12	-16%	-2%	?	2%	-18	?
CN1C(=S)SC(N(O)C(=O)Nc2ccc(Cl)c(Cl)c2)C1(C)C (configuration not stated)	16µM*	21µM*	0%	?	-14	0%
SMILES	TDP1 cell noCPT	DT40 TDP1 CPT	BCR signal inh	MCF10A rereplic	IL-1B inflam inh	SW480 rerep
COc1cc(CC(=O)NCCCc2ccccc2)cc(OC)c1OC	21µM*	?	-6%	-1%	7	27%
CCOc1ccc(-n2cc(-c3ccccc3)c3c(NCc4ccc(F)cc4)ncnc32)cc1	12µM*	18µM*	19%	/	/	/
CC(C)N(c1ccccc1)c1ccc(NC(=O)COC(=O)CCN2C(=O)c3cccc([N+](=O)[O-])c3C2=O)cc1	16µM*	?	0%	?	-24	?
C=CS(=O)(=O)N(Cc1ccccc1)[C@H](CO)CC(C)C	11µM*	10µM*	/	9%	-60*	8%
O=C1C2C(c3cccc(/C=C/c4ccccc4)c3)CC=CC2C(c2ccc3ccccc3c2)N1Cc1ccccc1 (configuration not stated)	16µM*	?	?	16%	15	-1%
Cc1ccc(S(=O)(=O)N2C[C@H]3n4c(=O)ccc(=O)n4C[C@H](OC(=O)NCC4CCCCC4)[C@@]3(O)C2)cc1	3.7µM*	2.6µM*	/	/	-109*	/
CCOC(CNC(=O)c1cc2c(=O)n(CC)c3ccccc3c2s1)OCC	?	?	3%	8%	?	-14%
CCCn1c(SCC(=O)N2CCCC2)nc2c1c(=O)n(C)c(=O)n2C	-1%	-14%	5%	8%	0	-15%
CN1CCc2c(sc3c2C(=O)NC(c2ccco2)N3)C1 (configuration not stated)	-2%	-16%	?	6%	-2	0%
COc1cc2c(=O)n(Cc3ccccc3Cl)c(=O)n(CC(=O)Nc3ccc(C)c(C)c3)c2cc1OC	7.3µM*	1.8µM*	/	/	/	/
COc1ccc(-c2[nH]c3ccccc3c2SCCN)cc1	?	?	2%	-2%	-59*	?
CCOc1ccc(/C=C/c2nc(C#N)c(N3CCN(c4ccc(OC)cc4)CC3)o2)cc1	-24%	1%	/	/	/	/
O=c1c(-c2ccc(Cl)cc2)nc2cnc(N3CCNCC3)nc2n1Cc1cccs1	21µM*	6.5µM*	/	/	/	/
